For 51 molecules, INHIBITION results are on record in ChEMBL document CHEMBL4513216, “Probing the Open Global Health Chemical Diversity Library for Multistage-Active Starting Points for Next-Generation Antimalarials” (ACS Infect Dis, 2020).

Hit rate of the full screen: of about 65,000 compounds, about 2,100 (3.2%) showed an effect of 50% or more. The median lay at about -52%. The sample as a whole holds a higher share of strong results than the screen did.

This test concerns Plasmodium falciparum. Description: Screen against P. falciparum Asexual Blood Stage (ABS), at 5uM. The class given is functional, Dd2. The following applies: tested at 5 uM.
Regarding `CCN(C)S(=O)(=O)NCC1CCN(Cc2ccccc2C)CC1`, the INHIBITION is 11.6%.

On to `CN1CCCC2(CCN(S(=O)(=O)c3ccc(-c4cnco4)s3)C2)C1=O` (stereo unspecified), for which the INHIBITION is reported as -16.8%.

In the case of `COc1ccc(F)c(CN2CCCC(O)(CNCC(C)(C)C)C2=O)c1` (stereo unspecified), the INHIBITION is reported as 50.2%.

Take `c1ccc(NCc2cnc3n2CCN(C2CCOC2)CC3)nc1` (stereo unspecified): the INHIBITION was -124%.

Take `CS(=O)(=O)N1CCCC1CS(=O)(=O)c1ccccc1` (stereo unspecified): the INHIBITION is recorded as -100%.

With `CCCN(CCC)c1ncc(S(=O)(=O)c2ccc(OC)cc2)c(N)n1`, the INHIBITION came out at 67.6%.

For `CCN(c1ccc(C(=O)NCc2ccnc(C)n2)cc1)C(C)C`, the INHIBITION is recorded as 22.7%.

As for `Cc1nc(CN2CC[C@@H]3[C@@H](CCC(=O)N3CCc3c[nH]cn3)C2)co1`, the INHIBITION is on record as -58.8%.

Regarding `O=C1CO[C@@H]2CN(S(=O)(=O)c3ccc(F)cc3)C[C@H]2N1`, the INHIBITION is reported as -28.2%.

With `CN(C)C(=O)c1cnc2n1CCN(Cc1cccnc1)C2`, the INHIBITION turned out to be -6.2%.

As to `Cc1ccc(CN(Cc2ccccn2)C(=O)[C@H]2CC[C@@H](N)C2)s1`, the INHIBITION was -57.1%.

As to `COCCN1CCCC2(CCN(c3ccsc3)C2=O)C1` (stereo unspecified), the INHIBITION is on record as 16%.

In the case of `CN(CC1CCCCC1)C(=O)c1ccc(-n2ncc(C#N)c2N)cc1`, the INHIBITION is recorded as -48.5%.

Consider `O=C(N[C@@H]1CCNC[C@H]1O)c1ccccc1OC(F)(F)C(F)F`, for which the INHIBITION is -173%.

Take `COCC(=O)N1C[C@H]2CN(Cc3cccc(F)c3)C(=O)[C@H]2C1`: the INHIBITION was -63.1%.

Consider `CC(=O)N(Cc1ncc(C(C)C)o1)C1CCN(Cc2nccn2C)C1` (stereo unspecified), for which the INHIBITION is -176%.

In the case of `O=C(c1cocn1)N1C[C@H]2CCC[C@@]2(COc2ccccn2)C1`, the INHIBITION was 52.1%.

Turning to `O=C(c1ccccc1)N1C[C@@H]2CCCO[C@@H]2[C@H](N2CCCC2)C1`, the INHIBITION was -41.1%.

For the molecule `O=C(Cc1ccc2c(c1)CCO2)N1CCCC1c1noc(C2CC2)n1` (stereo unspecified), the INHIBITION is listed as -67.5%.

Turning to `CC(C)c1n[nH]c(C2CN(C(=O)Cn3ccccc3=O)CCO2)n1` (stereo unspecified), the INHIBITION is -40.5%.

With `COc1ccc(C[C@H]2CN(C(=O)C3CC3)CC[C@H]2OC)cc1`, the INHIBITION is 35.6%.

As for `c1ccc(C2=NOC3(CCN(Cc4c[nH]c5ccccc45)CC3)C2)cc1`, the INHIBITION is 36.1%.

As to `COc1cccc(C(=O)N2CCc3nc(C4CCCN4)ncc3C2)c1` (stereo unspecified), the INHIBITION was 4.58%.

On to `COc1ccsc1C(=O)Nc1cc(CN2CCOCC2)ccc1C`, for which the INHIBITION was -12.8%.

As to `Cc1ccc(OCCN2CCCC(c3cc(C(N)=O)[nH]n3)C2)cc1` (stereo unspecified), the INHIBITION is -109%.

For the molecule `CCCS(=O)(=O)N1CCC(NC(=O)c2cc3ccccc3s2)CC1`, the INHIBITION is 7.92%.

For `CC1CCN(C(=O)C2CCN(c3ccc(Cl)cc3C#N)CC2)CC1`, the INHIBITION was 60.5%.

As for `Cc1n[nH]cc1CNCC1(c2ccc3c(c2)OCO3)CCOCC1`, the INHIBITION amounted to -37.3%.

For the molecule `COCCN(Cc1ccccn1)Cc1sccc1C`, the INHIBITION is recorded as -158%.

For `CN(C)c1ncc(CNC(=O)Nc2ccc(C(F)(F)F)cc2)n1C`, the INHIBITION was 68.3%.

On to `Cc1nn(CC(C)C)c(N(C)C)c1CNCc1ccc2c(c1)OCO2`, for which the INHIBITION is given as 54.6%.

For `CCc1ccc(CN(CCCn2ccnc2)Cc2ccc(C)s2)o1`, the INHIBITION is 21.9%.

Take `O=C1COC2(CCN(c3ncccn3)CC2)CN1`: the INHIBITION turned out to be -86%.

Take `NCC1CN(C(=O)c2cccc(-n3cccn3)c2)CCO1` (stereo unspecified): the INHIBITION is -21.2%.

As to `COc1ccccc1C(=O)N1CCNCC1C(N)=O` (stereo unspecified), the INHIBITION is listed as -114%.

As to `CC(=O)N1CCCC(c2ccc(Br)cn2)C1` (stereo unspecified), the INHIBITION is -147%.

For the molecule `COc1ccc(CN2C[C@@H]3CN(CCO)C[C@@H]3C2=O)cc1`, the INHIBITION was 50.3%.

Turning to `COc1ccc(OCCN(C)c2cc(C)nc(N)n2)cc1`, the INHIBITION stood at 63.7%.

For `c1cnn(CCNCCCOc2ccc3c(c2)OCO3)c1`, the INHIBITION is given as 23.5%.

As to `CCc1ccc(CN2CCc3c(nnn3C)C2COC)cc1` (stereo unspecified), the INHIBITION is given as -44.1%.

Take `Cc1ccc(CN2CCC3(CCC3NC(=O)c3ccn(C)c3)CC2)s1` (stereo unspecified): the INHIBITION is on record as 55.9%.

For the molecule `O=C(NCC(=O)N1CCCc2ccccc21)c1c(O)cc(F)cc1F`, the INHIBITION is -115%.

For the molecule `CCOC(=O)c1ccccc1NC(=O)CN(C)Cc1ccccc1Cl`, the INHIBITION is 8.05%.

Consider `CCN1CCO[C@]2(CCC[C@H]2COCc2csc(C)n2)C1`, for which the INHIBITION stood at 57.7%.

In the case of `Clc1ccc(N2CCC(C3CCN(Cc4cccnc4)CC3)C2)nc1` (stereo unspecified), the INHIBITION was 12.7%.

`COc1ccc(CC(=O)N2CCCC(n3nc(C)cc3C)C2)cc1` (stereo unspecified): the INHIBITION is -9.14%.

As for `CS(=O)(=O)N1CC2(CCN(CC3CCCCC3)C2)Cc2ccccc21` (stereo unspecified), the INHIBITION is given as -36.9%.

Regarding `CC(=O)N1[C@H](CN(C)C)C[C@@H]2CN(C(=O)c3cnc(C)cn3)CC[C@@H]21`, the INHIBITION was determined as 29%.

Consider `CC(C(=O)Nc1ccccc1F)S(C)(=O)=O` (stereo unspecified), for which the INHIBITION is listed as -75.4%.

For the molecule `CCCn1nccc1-c1cc(C2CCN(S(C)(=O)=O)CC2)ccn1`, the INHIBITION is given as -114%.

Take `Clc1cc(NCc2ccncc2)nc2[nH]ccc12`: the INHIBITION was 64.9%.
